Experimental data reported in PubChem BioAssay.
Values without a mark were called inactive. Calls of active or inactive are those of the source.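 The calls were made as follows, unless noted: active = at least 20% inhibition of 6-phosphogluconate dehydrogenase activity; inactive = the rest.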

Tested on: not listed separately
Experiment: NPC library primary testing for decreased DLD-1 cell viability via CellTiter-Glo (AID 1117346;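 active = compounds that lower survival of DLD-1 colon cancer cells in the luminescence readout, no cutoff given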)
Details: DLD-1 viability, CellTiter-Glo luminescence; at 20 µM (top of the series)

Row | Compound | viability decrease (inhibition)
1 | O=C1NCN(c2ccccc2)C12CCN(CCCOc1ccc(F)cc1)CC2 | 87.1% (active)
2 | Fc1cc(Br)ccc1CBr | 9.1%
3 | CN(C)C(=S)SSC(=S)N(C)C | 59.7% (active)
4 | CN1C[C@H](CNC(=O)OCc2ccccc2)C[C@@H]2c3cccc4c3c(cn4C)C[C@H]21 | 92.2% (active)
5 | COc1ccc2c(c1OC)C(=O)O[C@H]2[C@@H]1c2cc3c(cc2CCN1C)OCO3 | -6.5%
6 | COC(=O)C(Cl)C(=O)OC | 3.4%
7 | CC(C)(C)c1ccc(O)cc1 | 4.65%

Target: 6-phosphogluconate dehydrogenase, decarboxylating (Homo sapiens) (UniProt P52209)
Sequence (P52209 whole entry, looked up): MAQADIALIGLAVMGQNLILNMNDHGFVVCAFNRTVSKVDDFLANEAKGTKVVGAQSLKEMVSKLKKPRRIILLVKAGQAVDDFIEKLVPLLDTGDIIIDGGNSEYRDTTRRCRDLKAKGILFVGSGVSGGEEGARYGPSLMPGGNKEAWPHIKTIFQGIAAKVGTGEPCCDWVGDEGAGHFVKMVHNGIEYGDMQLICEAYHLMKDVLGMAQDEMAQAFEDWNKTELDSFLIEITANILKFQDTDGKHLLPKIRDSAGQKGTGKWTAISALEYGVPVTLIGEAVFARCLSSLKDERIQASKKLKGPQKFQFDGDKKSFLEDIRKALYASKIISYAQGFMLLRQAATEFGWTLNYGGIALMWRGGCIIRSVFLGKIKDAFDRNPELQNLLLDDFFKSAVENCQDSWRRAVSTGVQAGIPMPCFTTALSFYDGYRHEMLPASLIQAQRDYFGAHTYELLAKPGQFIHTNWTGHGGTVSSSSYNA
Experiment: inhibition of human phosphogluconate dehydrogenase – biochemical, recombinant enzyme, NADPH absorbance, primary screen (AID 1159550)
Details: recombinant 6PGD, NADPH absorbance 341 nm; at 10 µM; active compounds read high

Row | Compound | inhibition [%]
8 | O=C1CC2OCC=C3CN4CCC56c7ccccc7N1C5C2C3CC46 (centres undefined) | -2.71
9 | COC1C(O)C(O[C@H]2CC[C@]3(C=O)C4C(OC(C)=O)C[C@]5(C)[C@@H](C6=CC(=O)OC6)CC[C@]5(O)C4CC[C@]3(O)C2)OC(C)C1OC(C)=O (some centres undefined) | 10.3
10 | COP(=S)(OC)Oc1ccc(Sc2ccc(OP(=S)(OC)OC)cc2)cc1 | -4.06
11 | CN(C)C(=S)SSC(=S)N(C)C | -10.3
12 | CNC(=O)O/N=C/C(C)(C)SC | -1.92
13 | CC[C@H]1/C=C\C=C\C[C@H](C)[C@@H](O)[C@](C)(O)C(=O)[C@H](C)[C@@H](O)C(C)C(=O)[C@H](C)[C@H](O)[C@@H](C)/C=C/C(=O)OC2C(C)[C@H](CC1)O[C@@]1(CC[C@@H](C)[C@@H](CC(C)O)O1)[C@@H]2C (some centres undefined) | -4.41
14 | CC1(C)[C@H](O)CC(=O)[C@@]2(C)[C@@H]1CC(=O)[C@]1(C)[C@H]2CC[C@@]2(C)[C@H](c3ccoc3)OC(=O)[C@H]3O[C@]321 | 8.09
15 | c1cncc([C@@H]2CCCCN2)c1 | 4.92
16 | C[C@H]1CC[C@]2(NC1)O[C@H]1C[C@H]3[C@@H]4CC[C@H]5C[C@@H](O[C@@H]6O[C@H](CO)[C@H](O[C@@H]7O[C@H](CO)[C@@H](O)[C@H](O[C@@H]8OC[C@@H](O)[C@H](O)[C@H]8O)[C@H]7O[C@@H]7O[C@H](CO)[C@@H](O)[C@H](O)[C@H]7O)[C@H](O)[C@H]6O)CC[C@]5(C)[C@H]4CC[C@]3(C)[C@H]1[C@@H]2C | 1.84
17 | CN1C[C@H](CNC(=O)OCc2ccccc2)C[C@@H]2c3cccc4c3c(cn4C)C[C@H]21 | -7.03
18 | COc1ccc2c(c1OC)C(=O)O[C@H]2[C@@H]1c2cc3c(cc2CCN1C)OCO3 | -1.62
19 | CO[C@H]1[C@H](O)[C@H](O[C@H]2CC[C@@]3(C=O)[C@H](CC[C@@H]4[C@@H]3CC[C@]3(C)[C@@H](C5=CC(=O)OC5)CC[C@]43O)C2)O[C@@H](C)[C@@H]1O | -22
20 | CCC1C2CC3C4N(C)c5ccccc5C45CC(C2C5O)N3C1O (centres undefined) | 6.73
21 | Cc1ccc2cc3c(ccc4ccccc43)c3c2c1CC3 | -6.1
22 | C[C@@H]1CC[C@@]2(OC1)O[C@H]1[C@@H](O)[C@H]3[C@@H]4CC[C@H]5C[C@@H](O[C@@H]6O[C@H](CO)[C@H](O[C@@H]7O[C@H](CO)C(O)[C@H](O[C@@H]8OC[C@@H](O)[C@H](O)[C@H]8O)[C@H]7O[C@@H]7O[C@H](CO)[C@H](O)[C@H](O[C@@H]8O[C@H](CO)[C@@H](O)[C@H](O)[C@H]8O)[C@H]7O)[C@H](O)[C@H]6O)[C@H](O)C[C@]5(C)[C@H]4CC[C@]3(C)[C@H]1[C@@H]2C (some centres undefined) | -7.91
23 | Cn1c(=O)c2c(ncn2CCCl)n(C)c1=O | -2.23
24 | CCS(=O)CCSP(=O)(OC)OC (centres undefined) | 1.58
25 | CCN1CC2(COC)C(O)CC(OC)C34C5CC6(O)C(OC)C(O)C(OC(C)=O)(C5C6OC(=O)c5ccccc5)C(C(OC)C23)C14 (centres undefined) | 17.1
26 | ClC1=C(Cl)C2(Cl)C3C(Cl)C=CC3C1(Cl)C2(Cl)Cl (centres undefined) | 0.441
27 | CCC(C)C(=O)c1c(O)c(C)c2oc3c(C)c(O)c(C(=O)C(C)CC)c(O)c3c2c1O (centres undefined) | 4.14
28 | C[C@]12C=CC(=O)C=C1CC[C@@H]1[C@@H]2CC[C@]2(C)C(=O)CC[C@@H]12 | -9.35
29 | C=C1C([C@]2(C)C(CC(=O)OC)[C@@](C)(COC(C)=O)OC(=O)C[C@@H]2OC(C)=O)[C@@H](OC=O)[C@H](OC(=O)C(OC(C)=O)C(C)CC)[C@@]2(C)[C@H](c3ccoc3)CC(=O)C12O (some centres undefined) | -6.98
